Over roughly 18,000 sequences, “log2 normalized intensity” has its median near 0.39; the highest 2% begin near 6.6. Only a selection was taken, and the highest values are over-represented in it overall.

This experiment has as its target T1, HNF4alpha2 (COS-7 nuclear extract) (Homo sapiens, UniProt P41235 1-474).
T1 sequence: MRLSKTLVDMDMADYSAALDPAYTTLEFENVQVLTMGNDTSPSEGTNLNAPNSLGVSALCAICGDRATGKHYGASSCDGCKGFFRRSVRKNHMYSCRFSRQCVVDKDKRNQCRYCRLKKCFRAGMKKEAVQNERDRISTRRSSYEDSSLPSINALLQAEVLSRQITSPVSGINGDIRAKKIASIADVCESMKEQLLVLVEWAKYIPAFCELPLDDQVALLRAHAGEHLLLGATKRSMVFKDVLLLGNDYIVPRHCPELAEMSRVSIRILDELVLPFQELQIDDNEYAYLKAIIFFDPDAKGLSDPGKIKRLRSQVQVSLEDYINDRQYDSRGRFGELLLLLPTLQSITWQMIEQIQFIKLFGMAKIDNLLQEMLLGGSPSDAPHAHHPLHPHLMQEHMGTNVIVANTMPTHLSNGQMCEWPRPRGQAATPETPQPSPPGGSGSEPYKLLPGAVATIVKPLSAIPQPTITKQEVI
Nature of the experiment: protein-binding microarray; COS-7 nuclear extract on double-stranded Agilent 4x180k PBM; binding buffer, salt, pH and temperature not given in the material; high values mean tight binding. To be noted: chain copies: 2; label: 3' end of strand 1 on the slide; dsDNA, one strand shown. An outline of the steps:
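A custom Agilent SurePrint G3 4x180k array, spotted in quadruplicate with ~44,000 test sequences as ~60-nt oligonucleotides made double-stranded, was incubated with nuclear extracts. The extracts came from COS-7 cells transiently transfected by CaPO4 with a human HNF4α isoform expression vector. Bound HNF4α was imaged on an Agilent G2565CA scanner at 2-µm resolution, and the binding signal was taken as Agilent software's background-corrected, normalized gProcessedSignal.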
On to “GCAGTTCCTGATCTTTGACCTGGAGCATGAGCCTAGGGAGATTAGAGTATCGGTCGA”, for which the binding signal was 4.61 log2 normalized intensity.

For the sequence “TTAAGATTTGACCCTTGGCCAGGTGCAGTGGCCTAGGGAGATTAGAGTATCGGTCGA”, the binding signal is 4.65 log2 normalized intensity.

Consider “CTCAGTCATACCACATGGATGGATTCAGATGCCTAGGGAGATTAGAGTATCGGTCGA”, for which the binding signal was determined as 0.259 log2 normalized intensity.

“GAGTACTTGGACTTTAACCTTTAGATTACTGCCTAGGGAGATTAGAGTATCGGTCGA”: the binding signal came to 7.31 log2 normalized intensity. With “AAAGGCGTTTGCTCCCATCCCCCCAAAGGCGCCTAGGGAGATTAGAGTATCGGTCGA” the figure was 4.99 log2 normalized intensity; with “ACTCATTTCACATTGGTGCCCTTTGCCTTTGCCTAGGGAGATTAGAGTATCGGTCGA”, 3.97 log2 normalized intensity; with “CCCTGCAGTCCTCTGCTTATCTGGCCTGCTGCCTAGGGAGATTAGAGTATCGGTCGA”, -0.935 log2 normalized intensity. For the sequence “TCCAGGCTTGTCCTTTTGACCACAGTTATCGCCTAGGGAGATTAGAGTATCGGTCGA”, the binding signal worked out at 2.33 log2 normalized intensity. Regarding “TCACCAGGATGGGCCATGACCTTTACCCCCGCCTAGGGAGATTAGAGTATCGGTCGA”, the binding signal was 9.28 log2 normalized intensity. With “TATGAGAGAGAGAGAGAGGTGGGCAAAGGTGCCTAGGGAGATTAGAGTATCGGTCGA” the figure was 1.53 log2 normalized intensity; with “CCACTGGAGTCTTGTTTGTCAAGTTTGGTAGCCTAGGGAGATTAGAGTATCGGTCGA”, 1.81 log2 normalized intensity. With “AGGGTCTTTGCAACTGTGTGTGGCCTGCACGCCTAGGGAGATTAGAGTATCGGTCGA” the figure was 1.38 log2 normalized intensity.

With “GGTTGCCCTAGTGACTCTAGGAACCTTTCTGCCTAGGGAGATTAGAGTATCGGTCGA”, the binding signal is -0.0376 log2 normalized intensity. “ATCTAAGATTCCCCCTACCCTCAATATCTGGCCTAGGGAGATTAGAGTATCGGTCGA”: the binding signal was determined as 4.35 log2 normalized intensity. For the sequence “CATTTTACAGTGCCATTTATCAGTGATTTCGCCTAGGGAGATTAGAGTATCGGTCGA”, the binding signal amounted to 0.854 log2 normalized intensity. “TCATCTTCAAAGCCAGCAATGGCAGGTCCAGCCTAGGGAGATTAGAGTATCGGTCGA”: the binding signal was 1.41 log2 normalized intensity. Then “GTAAACACAGACTTTGGAATCACAATGATAGCCTAGGGAGATTAGAGTATCGGTCGA”, with 1.97 log2 normalized intensity; and “AAGACAGGGGCTATTTCTGACCTTTGCACCGCCTAGGGAGATTAGAGTATCGGTCGA”, with 9.65 log2 normalized intensity. On to “GGGGGCAAGGTACACCATCTATGAGCTCAAGCCTAGGGAGATTAGAGTATCGGTCGA”, for which the binding signal was found to be 1.28 log2 normalized intensity. With “AGTCTGATTCTAGGGCCCATGCCCTTAGCCGCCTAGGGAGATTAGAGTATCGGTCGA” the figure was 0.883 log2 normalized intensity. With “CACTGTTGCCCCTTCCAAAGTCCACCTCAAGCCTAGGGAGATTAGAGTATCGGTCGA” the figure was 4.43 log2 normalized intensity; with “TCCTCCAAAACCCAGTTCATAGGTCAATTCGCCTAGGGAGATTAGAGTATCGGTCGA”, 4.02 log2 normalized intensity. Then “TATCAGCTCTCCGTGGACTTTGCCCCCTACGCCTAGGGAGATTAGAGTATCGGTCGA”, with 11.1 log2 normalized intensity; and “CTCTCAACTCAGTGAGGGCTATTGACAAAGGCCTAGGGAGATTAGAGTATCGGTCGA”, with -0.637 log2 normalized intensity.

For “AAGGCTTTGAAGTCTGGTGGCAAGTACCCTGCCTAGGGAGATTAGAGTATCGGTCGA”, the binding signal is -0.842 log2 normalized intensity. On to “GGTGAGGGTTACAGGTGGACAAACAGGCTGGCCTAGGGAGATTAGAGTATCGGTCGA”, for which the binding signal was -0.829 log2 normalized intensity. Then “GACCTTTGACCTTTATACCTGTACGTTACTGCCTAGGGAGATTAGAGTATCGGTCGA”, with 7.39 log2 normalized intensity.

“CCTTGACCCTTCCTCCCATTTGCTGCTCTAGCCTAGGGAGATTAGAGTATCGGTCGA”: the binding signal was 2.08 log2 normalized intensity. With “GGTCAGAAAAAGCTGACGCCCCACCCCCTCGCCTAGGGAGATTAGAGTATCGGTCGA” the figure was 5.94 log2 normalized intensity. With “AACACAGGTGACCTTTGCTCCGGTTCCCAAGCCTAGGGAGATTAGAGTATCGGTCGA” the figure was 6.26 log2 normalized intensity; with “AAAGGTCATATCCAAAATATTTGCAGTGAGGCCTAGGGAGATTAGAGTATCGGTCGA”, 1.79 log2 normalized intensity. Then “CAGATCCAGTGGACTCTCTGTTTGATCAGCGCCTAGGGAGATTAGAGTATCGGTCGA”, with 1.51 log2 normalized intensity; and “CCCTAATTACATATTAACCTTTGCCCCAGCGCCTAGGGAGATTAGAGTATCGGTCGA”, with 6.63 log2 normalized intensity. For “AGAGCAATCATGGGCCCACAGATGATCAAAGCCTAGGGAGATTAGAGTATCGGTCGA”, the binding signal is -0.805 log2 normalized intensity. As to “AGGCAGTCTGTTGACCTTTGGCCAAGGGCAGCCTAGGGAGATTAGAGTATCGGTCGA”, the binding signal was 7.73 log2 normalized intensity. Then “TTAGCCCAGTGAGACCCATTTTGGACTTTGGCCTAGGGAGATTAGAGTATCGGTCGA”, with 6.34 log2 normalized intensity; and “TTAGCAGATAAATCTAGGCCTAGGCATTGAGCCTAGGGAGATTAGAGTATCGGTCGA”, with -0.468 log2 normalized intensity. Consider “AAGCAGAAGCTGCACACATGTCAAAGGTCAGCCTAGGGAGATTAGAGTATCGGTCGA”, for which the binding signal was found to be 6.19 log2 normalized intensity. With “GAGGCTCAGACCTGACCTTTGGATTCCCAGGCCTAGGGAGATTAGAGTATCGGTCGA” the figure was 6.53 log2 normalized intensity. Then “CCTGAGGTGTGAGAGGGCAAAGGTCACAGCGCCTAGGGAGATTAGAGTATCGGTCGA”, with 8.02 log2 normalized intensity. Then “AGTTTGCCACGGTCAGCAATGTGGACTTTGGCCTAGGGAGATTAGAGTATCGGTCGA”, with 6.18 log2 normalized intensity; and “CTTTGGACTTTCAAAAGTTAAGGTCAAGACGCCTAGGGAGATTAGAGTATCGGTCGA”, with 1.94 log2 normalized intensity. With “AGAAGTTGGACTTTGTACATTCCAAATACGGCCTAGGGAGATTAGAGTATCGGTCGA”, the binding signal stood at 6.88 log2 normalized intensity. As for “ACCCACCCACACCTCCCCTTTGTTTAACTTGCCTAGGGAGATTAGAGTATCGGTCGA”, the binding signal is 2.8 log2 normalized intensity. With “CCGCAGTGGGAGAGCAAGGGTCAAGGGTCAGCCTAGGGAGATTAGAGTATCGGTCGA” the figure was 6.65 log2 normalized intensity; with “GGGGAGGGCATGGACTTTGGAATTAAGGAGGCCTAGGGAGATTAGAGTATCGGTCGA”, 5.45 log2 normalized intensity. With “TCTTTTCTAAGATATTTGCATAGGCATTGTGCCTAGGGAGATTAGAGTATCGGTCGA” the figure was 1.94 log2 normalized intensity; with “TATCTTCTTTCAGTGTTGACCTTTGAACATGCCTAGGGAGATTAGAGTATCGGTCGA”, 8.83 log2 normalized intensity; with “CCTCCTGCCCTATGTCCTCCAGCTCTTGGGGCCTAGGGAGATTAGAGTATCGGTCGA”, 1.53 log2 normalized intensity. With “GACCTCTGCCCTTCCACCCACTTTATCTTCGCCTAGGGAGATTAGAGTATCGGTCGA” the figure was 3.26 log2 normalized intensity; with “CTTCTCCGCGGCGGGCCCTCGACCTTTGCCGCCTAGGGAGATTAGAGTATCGGTCGA”, 5.07 log2 normalized intensity; with “CTGAATAAAACAAACTCATTTTGATCTTTGGCCTAGGGAGATTAGAGTATCGGTCGA”, 2.24 log2 normalized intensity.

On to “AGGCTGGGGCCCCATCGACCTTTGCTCCCGGCCTAGGGAGATTAGAGTATCGGTCGA”, for which the binding signal turned out to be 9.6 log2 normalized intensity. For “TGTAGGTAAGCACAAAGTACAGCTTTTTGTGCCTAGGGAGATTAGAGTATCGGTCGA”, the binding signal came to 1.13 log2 normalized intensity.

The record behind these values is publication PMC10726135, “HNF4α isoforms regulate the circadian balance between carbohydrate and lipid metabolism in the liver”.
